Assay results: PubChem BioAssay (NCI)
Values joined by “and” are separate entries in the source; they are usually repeats but may differ in a detail not shown here. Equal entries are not always repeated. About 83,000 compounds went through this panel and 20% of them were active in at least one assay; those are over-represented in the sample as a whole.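 Interpretation: 100, growth as untreated; towards 0, rising growth inhibition; 0, no net growth; 0 to -100, cell death. Compounds scoring below 10 were considered active.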 Active and inactive are the calls of the source.

system: MDA-MB-468 breast; assay: NCI-60 one-dose screen, 48 h (100 = growth as untreated, 0 = no growth, -100 = all killed); settings: 10 µM unless noted

Compound	growth
CC[C@]12C=CCN3CC[C@@]4(c5cc(NC(=O)CCC(=O)O[C@H]6CC[C@H]7[C@@H]8CCC9=CC(=O)CC[C@@H]9[C@H]8CC[C@]67C)c(OC)cc5N(C)[C@H]4[C@@](O)(C(=O)OC)[C@@H]1OC(C)=O)[C@@H]32	51.9% (inactive)
CN=S(=O)(NC(=O)c1ccc(Cl)cc1Cl)c1ccc(Br)s1 (centres undefined)	88.3% (inactive)
CN(C)c1ccc(C(=O)c2ccc(N(C)C)c(N)c2)cc1N	-20.9% (active)
OCCNc1nc(NCCO)nc(Nc2ccc(C3=NN(c4cc(Cl)cc(Cl)c4)C(c4ccccc4)C3)cc2)n1 (centres undefined)	73.5% (inactive)
C=C(CN=[N+]=[N-])[C@@H]1CC[C@]2(C)[C@H](CC[C@@H]3[C@H]4[C@H]5OC(=O)[C@@]4(CCC5(C)C)CC[C@]32C)[C@@]1(C)CCC#N	72.3% [100 µM] (inactive)
O=C(O)c1cccc2c1C(=O)N(c1ccc3c(c1)Cc1ccccc1-3)C2=O	107% (inactive)
Cc1ccc(Nc2cc(=S)nc(N)[nH]2)cc1C	84.8% (inactive)
CCCCCCCC/C=C\CCCCCCCCOc1ccccc1CCOP(=O)(O)OCC[N+](C)(C)C	61.9% (inactive)
N#CCCN1C/C(=C/c2ccc(Br)cc2)C(=O)/C(=C/c2ccc(Br)cc2)C1	-71.3% (active)
Nc1ccccc1SC(CC(=O)c1ccccc1)c1c(Cl)cccc1Cl (centres undefined)	64.7% (inactive)
Cc1ccc(NC(=O)NC(=O)CSc2nc3ccccc3nc2C)cc1	19.6% (inactive)
O=C1Nc2cc(-c3ccncc3)ccc2/C1=C/c1ccc[nH]1	-15.9% (active)
Cc1ccc(-c2noc(C)n2)cc1	101% (inactive)
O=c1[nH]c(-c2cn(-c3ccc(Cl)cc3)nn2)nc2ccccc12	77.1% (inactive)
N#CC(C#N)=C/C=C/c1cccc([N+](=O)[O-])c1	-56.4% (active) and -30.4% (active)
Oc1ccc(CCC2CCCC(CCc3ccc(OCCF)cc3)N2)cc1 (centres undefined)	110% (inactive)
Fc1ccc2nc(-c3nc(-c4ccccc4)n4ccccc34)[nH]c2c1	-68.1% (active)

Compound	growth
CC1=NN(c2ccc(S(=O)(=O)O)cc2)C(=O)C1N=Nc1ccc(-c2ccc(N=Nc3ccc(OS(=O)(=O)c4ccc(C)cc4)cc3)c(S(=O)(=O)O)c2)cc1 (centres undefined)	86.8% (inactive)
COc1cc(CNC(=O)CCCC/C=C/C(C)C)ccc1O	94.6% (inactive) and 98.5% (inactive)
CCCCCCNC(=O)Oc1ccc(/C(=C(/C)Cc2ccc(OC)cc2)c2ccc(OCCN3CCCCC3)cc2)cc1	88.6% (inactive)
Ic1cccs1	103% (inactive)
O=C(/C=C/c1cc2ccccc2[nH]c1=O)c1ccc(O)cc1	0.877% (active)
COc1cc(-c2nc3c(ncc4ccc(=O)n(-c5ccccc5)c43)s2)cc(OC)c1OC	47.3% (inactive)
COc1ccc(/C=C2\N=C(Nc3ccccc3)N(NC(=O)c3ccccn3)C2=O)cc1	97.2% (inactive)
COC(=O)c1nc(-c2ccccc2)oc1S(=O)(=O)N1CCC(C(N)=O)CC1	-14.6% (active)
CC1(C)CC[C@]2(C(=O)OC(=O)[C@]34CCC(C)(C)C[C@@H]3C3=CC[C@@H]5[C@@]6(C)CCC(=O)C(C)(C)[C@@H]6CC[C@@]5(C)[C@]3(C)CC4)CC[C@]3(C)C(=CC[C@@H]4[C@@]5(C)CCC(=O)C(C)(C)[C@@H]5CC[C@]43C)[C@H]2C1	61.5% [100 µM] (inactive)
O=[N+]([O-])c1cc(Br)cc2c1[nH]c1ccc(Br)cc12	70.3% (inactive)
O=C1C(c2c(O)[nH]c3ncccc23)=Nc2ccccc21	42.6% (inactive)
CCOC(=O)c1cc2c(n1Cc1cc(OC)cc(OC)c1)-c1oncc1CCC2	22.4% (inactive)
C=C1C(=O)O[C@H]2[C@H]1CC/C(COC(=O)CCC(=O)NCCOCCOCC(=O)Nc1ccc(OC)c(C(N)=O)c1O)=C\CC[C@@]1(C)O[C@@H]21	-17.5% (active)
Cc1ccc(NC2=CC(=O)C(=O)c3ccccc32)c(C)c1	14.1% (inactive)
O=C(O)c1cn(C2CC2)c2cc(N3CCN(C(=O)CSc4nnc(-c5ccc(Cl)cc5)n4-c4ccccc4)CC3)c(F)cc2c1=O	101% (inactive)
COc1c(Cl)cc(Cl)c2ccc(C=C3C(=O)NC(=S)NC3=O)nc12	108% (inactive)
COc1cc(OC)c(/C=C/C(=O)c2c(O)cc(OC)c(C3CCN(C)CC3)c2OC)c(OC)c1	-91.1% (active)
